Data on 21 compounds can be found in PubChem BioAssay (NCI).

Assay [1] can be described thus: NCI Yeast Anticancer Drug Screen. Data for the rad50 strain (AID 155).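 Also: 0% = growth of vehicle-only cultures of the same strain.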 The settings on record: S. cerevisiae rad50 strain growth inhibition, active compounds read high; at 50.0 µM unless noted. In a few lines:
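Genetically altered yeast (DNA repair pathway); compound treatment; growth inhibition vs vehicle ctrl.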

Assay [2] in a line: NCI Yeast Anticancer Drug Screen. Data for the mec2-1 strain (AID 157). Particulars: S. cerevisiae mec2-1 strain, active compounds read high; at 50.0 µM unless noted. In a few lines:
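Each compound was tested on mec2-1 yeast, a strain altered in DNA damage repair or cell cycle control. Growth inhibition is reported relative to vehicle.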

A short description of assay [3]: NCI Yeast Anticancer Drug Screen. Data for the sgs1 mgt1 strain (AID 161).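 Also: 0% = growth of cultures given vehicle only.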 The settings on record: S. cerevisiae sgs1 mgt1 strain, active compounds read high; at 50.0 µM unless noted. A digest of the protocol:
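Read-out: growth inhibition vs vehicle controls. Cells: mutant yeast strain deficient in DNA damage repair.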

The nature of assay [4]: NCI Yeast Anticancer Drug Screen. Data for the cln2 rad14 strain (AID 165).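 Also: 0% = growth equal to vehicle treated cultures.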 Particulars: S. cerevisiae cln2 rad14 strain, active compounds read high; at 50.0 µM unless noted. In a few lines:
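Test compounds were added to cln2 rad14 yeast cultures; inhibition of growth was then determined by comparison with vehicle treatment.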

Assay [5] in a line: NCI Yeast Anticancer Drug Screen. Data for the bub3 strain (AID 167). The settings on record: S. cerevisiae bub3 mutant strain, active compounds read high; at 50.0 µM unless noted. A digest of the protocol:
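Yeast carrying a defined mutation is treated with each compound, and growth is compared with that of vehicle-exposed cells to give inhibition.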

Assay [6] in a line: NCI Yeast Anticancer Drug Screen. Data for the mlh1 rad18 strain (AID 175). The settings on record: S. cerevisiae mlh1 rad18 strain growth inhibition, active compounds read high; at 50.0 µM unless noted. In a few lines:
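Inhibition values reflect reduced growth of mutant yeast versus vehicle-treated controls following compound exposure; the mutations affect DNA damage repair.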

Compounds without any hit were thinned out: in the full panel of roughly 79,000, 15% have a hit. A number with no mark means an inactive call. The source made the active and inactive calls. Rule as the data show it: active = growth inhibition above about 70%; inactive = the rest.

In the case of `O=c1c2c3c(sc2nc2n1N=C(c1ccc(Cl)cc1)CS2)CCCC3`, the growth inhibition in assay [1] was -23.6%; in assay [2], 6.05%; in assay [3] it was -37.9%; in assay [4], 1.8%; in assay [5] it was -12.1%; in assay [6], -16.6%.

With `Cn1c2c(c(=O)c3cc(O)ccc31)CC(O)C(C)(C)O2` (stereo unspecified), the growth inhibition was -8.9% in assay [1]; -10.8% in assay [2]; -11.7% in assay [3]; -11% in assay [4]; 8.8% in assay [5]; -2.7% in assay [6].

Consider `Cc1[nH]c2c(ccc3c2ccc2c(=O)c(C)c(C)[nH]c23)c(=O)c1C`, for which the growth inhibition is -2.05% in assay [1]; -7.45% in assay [2]; -4.35% in assay [3]; -29% in assay [4]; -0.3% in assay [5]; 2.3% in assay [6].

As for `CC(=O)Nc1cc(NC(C)=O)c2ccc(=O)[nH]c2c1O`, the growth inhibition was -2.9% in assay [1]; -3.6% in assay [2]; -3.55% in assay [3]; -8.25% in assay [4]; 15.3% in assay [5]; 5.3% in assay [6].

As for `Fc1ccccc1-c1nn2c(C34CC5CC(CC(C5)C3)C4)nnc2s1`, the growth inhibition is 6.45% in assay [1]; -33.1% in assay [2]; -29.6% in assay [3]; -14.5% in assay [4]; -11.8% in assay [5]; -52% in assay [6].

With `Cc1nc2ccc(Br)cc2c(=O)n1-c1ccc(-c2n[nH]c(=S)n2-c2ccccc2)cc1`, the growth inhibition in assay [1] was 14%; in assay [2] it was 13.2%; in assay [3], 13.4%; in assay [4], -27.9%; in assay [5], 6.8%; in assay [6] it was 42.4%.

With `Cc1cc(Cl)ccc1NC(=O)Oc1ccc(C#N)cc1`, the growth inhibition in assay [1] is -13.8%; in assay [2], -18.4%; in assay [3], -25.2%; in assay [4] it was -10.6%; in assay [5] it was -17.1%; in assay [6], -19.4%.

Consider `Cc1ccc(C(=O)/C=C/C(=O)c2ccc(C)cc2)cc1`, for which the growth inhibition is 4.55% in assay [1]; 29.9% in assay [2]; 19.2% in assay [3]; 19.9% in assay [4]; 14.9% in assay [5]; 3.8% in assay [6].

Consider `COC1/C=C/OC2(C)Oc3c(C)c(O)c4c(c3C2=O)C(N)=C(NC2CC2)C(=NC(=O)/C(C)=C\C=C\C(C)C(O)C(C)C(O)C(C)C(OC(C)=O)C1C)C4=O` (stereo unspecified), for which the growth inhibition in assay [1] was 15.7%; in assay [2], 32.7%; in assay [3] it was 41.2%; in assay [4] it was 49%; in assay [5], 31.9%; in assay [6], 33.1%.

`O=C(c1ccccc1)C(F)S(=O)(=O)O` (stereo unspecified): the growth inhibition was -5.7% in assay [1]; -7.75% in assay [2]; -9.05% in assay [3]; -25.8% in assay [4]; 6.2% in assay [5]; 16.9% in assay [6].

`COC1=CC(=O)C2CC=CC(CC(=O)O)C2(C)C1=O` (stereo unspecified): the growth inhibition in assay [1] is -0.95%; in assay [2], -2.4%; in assay [3] it was -0.35%; in assay [4] it was -21.9%; in assay [5], 7.3%; in assay [6], 4.5%.

For the compound `CC(C)C(=O)OC1(CC2CCCCN2C)CCCCC1` (stereo unspecified), the growth inhibition was -3.2% in assay [1]; 13.7% in assay [2]; 3.95% in assay [3]; -5.8% in assay [4]; 5.3% in assay [5]; 6.85% in assay [6].

In the case of `Cc1cc(Cl)cc2c1OC(C)OC2=O` (stereo unspecified), the growth inhibition was -7.85% in assay [1]; 0.2% in assay [2]; -17.6% in assay [3]; -5.6% in assay [4]; 11.6% in assay [5]; 28.6% in assay [6].

Regarding `O=C(Cc1ccccc1)CC(CC(=O)Cc1ccccc1)c1ccccc1`, the growth inhibition was 31% in assay [1]; -16.7% in assay [2]; 6.6% in assay [3]; 15.8% in assay [4]; 3.7% in assay [5]; -6.15% in assay [6].

In the case of `Cc1cc(C(=O)O)c(C(=O)O)c(Cl)n1`, the growth inhibition was -9.15% in assay [1]; -5% in assay [2]; 0.45% in assay [3]; -12.9% in assay [4]; -16.9% in assay [5]; 4.8% in assay [6].

Consider `CNC(=O)N(CCCCC(NC(C)=O)C(=O)NCc1ccccc1)Cc1ccccc1` (stereo unspecified), for which the growth inhibition in assay [1] was -12.3%; in assay [2], -23.2%; in assay [3] it was -15.8%; in assay [4], -12.4%; in assay [5], -7.1%; in assay [6], -12.8%.

Take `CC1=CCC2C(C)(C)CCCC2(C)C1COC1OC(OCC2C(C)=CCC3C(C)(C)CCCC23C)C2C1=CCC1C(C)(C)CCCC21C` (stereo unspecified): the growth inhibition was 90% (active) in assay [1]; 89.2% (active) in assay [2]; 84.1% (active) in assay [3]; 89.6% (active) in assay [4]; 89.2% (active) in assay [5]; 88% (active) in assay [6].

In the case of `Cc1nnc(N/N=C(/C(=O)C(C#N)c2ccc(Cl)cc2)C(C#N)c2ccc(Cl)cc2)n1N` (stereo unspecified), the growth inhibition was -9.3% in assay [1]; 19.6% in assay [2]; 3.85% in assay [3]; 16.6% in assay [4]; 12% in assay [5]; 7.4% in assay [6].

As to `CCCCCCCOC(=O)C1(O)CCCCC1`, the growth inhibition in assay [1] was 6.1%; in assay [2], 1.25%; in assay [3], 6.65%; in assay [4], 32.5%; in assay [5], 16.8%; in assay [6] it was -16.6%.

Regarding `N#CNc1nc(N)c(-c2ccc(Cl)cc2)c(C(=O)Nc2nccs2)n1`, the growth inhibition in assay [1] is -8.85%; in assay [2] it was -10.9%; in assay [3], 3.25%; in assay [4], 1.5%; in assay [5] it was -7.75%; in assay [6], -12.6%.

Turning to `COC(=O)C(C)(N=Cc1ccccc1)c1ccccc1` (stereo unspecified), the growth inhibition in assay [1] is -34.2%; in assay [2], -30.9%; in assay [3] it was 6.7%; in assay [4], 17.4%; in assay [5], -9.75%; in assay [6], 0.6%.
